# Compound activity as filed in PubChem BioAssay.
# DT40 TDP1 no CPT – qHTS for Inhibitors of human tyrosyl-DNA phosphodiesterase 1 (TDP1): qHTS in cells in absence of CPT; DT40 Tdp1-/- hTDP1 cells, no CPT, ATP luminescence, 48 h; Potency, µM (highest dose often 46.2 µM), for the others: at the highest dose activity change, negative = growth inhibition, hits mostly inhibitors; 420,000 tested, 15% active; AID 686978, 2013; further: potency means the concentration at half of the fitted maximal effect; nearly all actives have a fitted effect of over 55% in size
#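 Growth kinetics read by CellTiter-Glo luminescence after ≥48 hr at 37 °C. Cells: DT40 Tdp1-/- stably carrying human TDP1, 400 per well, compound exposure in the absence of CPT (DMSO vehicle).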
# Gal4-VP16 FLuc – counter-screen for ROR gamma inhibitors: Gal4-VP16 reporter. Drosophila S2 Gal4-VP16 UAS-luciferase, luminescence, 20 h. 310,000 tested, 3.5% active. Potency, µM (series often up to 53.6 µM), for inactives: at the top dose activity, negative = inhibition, actives largely listed as inhibitors. AID 2546;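 further: Gal4-VP16 expression switched on by copper sulfate through the metallothionein promoter; potency means the concentration at half of the fitted maximal effect; nearly all actives have a fitted effect of over 50% in size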
# ELG1 DNA repair – blocks ELG1-dependent DNA repair in HEK293T cells | AID 504467 | 330,000 tested, 2.3% active | Potency, µM (top dose mostly 46.1 µM), for the others: at the highest dose activity change, negative = inhibition, hits mostly inhibitors | HEK293T ELG1-luciferase reporter, luminescence, 16 h; DNA damage induced by 5-fluorouridine; further: potency means the concentration at half of the fitted maximal effect; nearly all actives have a fitted effect of over 55% in size
#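 Cells (2,000 per well) received 5-fluorouridine plus test compound or DMSO and were incubated 16 hr at 37 °C, 5% CO2. Luciferase activity was read by luminescence 30 min after ONE-Glo addition; signal suppression marked inhibition of damage-induced ELG1 function.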
# RORg inh – blocks mouse ROR gamma transcriptional activity | P51450 | Drosophila S2 Gal4-RORgamma UAS-luciferase reporter, 20 h | Potency, µM (top dose mostly 53.6 µM), for the others: at the highest dose activity change, negative = inhibition, most hits filed as inhibitors | 310,000 tested, 5.4% active | AID 2551; further: potency means the concentration at half of the fitted maximal effect; nearly all actives have a fitted effect of over 60% in size
# Target sequence (P51450 whole entry, looked up, the tested form may be a part): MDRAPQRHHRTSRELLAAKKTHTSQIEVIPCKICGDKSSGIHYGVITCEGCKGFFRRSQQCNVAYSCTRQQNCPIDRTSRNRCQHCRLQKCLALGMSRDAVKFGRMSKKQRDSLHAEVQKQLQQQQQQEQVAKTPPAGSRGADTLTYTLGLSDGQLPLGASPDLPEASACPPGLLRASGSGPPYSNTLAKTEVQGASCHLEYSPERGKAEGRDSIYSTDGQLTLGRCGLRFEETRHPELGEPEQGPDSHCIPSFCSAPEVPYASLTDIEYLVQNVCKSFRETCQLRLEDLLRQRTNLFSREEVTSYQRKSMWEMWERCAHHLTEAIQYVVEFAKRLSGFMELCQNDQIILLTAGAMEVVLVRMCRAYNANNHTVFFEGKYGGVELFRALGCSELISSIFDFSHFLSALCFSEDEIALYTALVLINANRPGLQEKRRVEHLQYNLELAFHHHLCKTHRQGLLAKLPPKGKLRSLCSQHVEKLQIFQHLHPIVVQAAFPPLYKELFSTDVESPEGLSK
#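 Drosophila S2 cells stably expressing Gal4-DBD/mouse RORγ fusion under metallothionein promoter plus UAS-luciferase; compound 1 h, then 700 uM CuSO4 induction for 20 h at ambient temperature; inhibition read as reduced luminescence.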
# TDP1 cell CPT – growth inhibition of DT40 Tdp1-/-;hTDP1 cells with camptothecin (screen for TDP1 inhibitors) | chicken DT40 Tdp1-/-;hTDP1 cells + 20 nM CPT, ATP luminescence, 48 h | Potency, µM (titrated, usually from 46.2 µM), for the others: top-dose activity change, negative = growth inhibition, hits mostly inhibitors | 420,000 tested, 12% active | AID 686979; further: potency means the concentration at half of the fitted maximal effect; nearly all actives have a fitted effect of over 55% in size
#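 Chicken DT40 Tdp1-/- cells stably complemented with human TDP1 were seeded at 400 cells/well in medium containing 20 nM camptothecin, exposed to pin-transferred compounds, and grown at 37 °C for at least 48 hr. Viability was read as ATP luminescence.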
# IL-1B inflam inh – blocks inflammasome-driven IL-1 beta release; 360,000 tested, 4.7% active; activity change, % at 57.5 µM; THP-1 LPS/ATP IL-1B secretion, AlphaLISA, 16 h; hits give low values; in the data active means activity change below about -50%; inconclusive means mostly about -30% to -49%
#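 THP-1 cells pretreated 1 hr with compounds (up to 57.5 uM final), then stimulated with LPS (250 ng/mL final) plus ATP (1.25 mM final); secreted IL-1B measured by AlphaLISA after 16 hr, decreased signal indicating inhibition.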
# * = called active by the depositor; ? = inconclusive; · = not tested or not shown; [ ] = another dose, or the depositor's remark. The list is not random: actives were taken first. Their share in the collection is about 21%. Unless noted, the call rests on the fitted dose curve; in most records, active means well fitted curve in the direction sought with a large enough effect; inconclusive means small, poorly fitted or top-dose-only effect, or another doubt; inactive means no such curve, though single readings can be large; an effect the other way counts as inactive or inconclusive. On the % scale 0 is the no-effect control and ±100 the full control effect.
SMILES,DT40 TDP1 no CPT,Gal4-VP16 FLuc,ELG1 DNA repair,RORg inh,TDP1 cell CPT,IL-1B inflam inh
COc1ccc(C(CNC(=O)c2ccco2)N2CCOCC2)cc1 (stereo not drawn),11.2%,·,?,·,-19.5%,-3.7
COc1ccc(Br)cc1CNC(=O)CCSCc1ccc(C)cc1,?,·,·,·,-28.2%,·
COc1ccc(CCNC(=O)C2(C)CCC(=O)N2CCC(C)C)cc1OC (stereo not drawn),-8.3%,-1.9%,4.0%,-21.1%,9.5%,5.5
Cc1ccc(C(=O)Nc2cccc(-c3cnc4ccccc4n3)c2)cc1,-21.5%,4.5%,3.9%,-0.8%,-6.5%,-10.5
COc1ccc(CCNC(=O)c2ccc3c(c2)N(Cc2c(F)cccc2Cl)C(=O)CS3)cc1OC,9.2µM*,·,·,·,8.2µM*,·
COc1cc(NC(=O)c2ccccc2-c2ccccc2)cc(OC)c1OC,·,-10.0%,?,-31.2%,·,·
COC(=O)C1(C(=O)OC)C[C@H](c2ccc(OC)cc2)N(Cc2ccccc2OC)[C@@H]1c1ccc(OC)cc1,20.6µM*,·,·,·,?,?
Cc1ccc(O)c(-c2n[nH]c3c2C(c2ccccc2F)N(Cc2ccco2)C3=O)c1 (stereo not drawn),20.6µM*,·,·,·,?,·
Oc1ccc(/C(Cc2ccccn2)=N\Nc2ccccc2)c(O)c1,?,3.1%[10 µM],9.5%,3.6%,?,-179.7*
O=C(Cc1ccc2c(c1)OCCO2)Nc1cc(Cl)ccc1N1CCOCC1,?,·,0.5%,·,16.4µM*,21.7
O=C1CC(c2nc3ccccc3n2CCC2CCCCC2)CN1c1ccccc1Cl (stereo not drawn),?,·,·,·,-18.8%,·
Cc1c(O)ccc2c(CN3CCN(C/C=C/c4ccccc4)CC3)cc(=O)oc12,?,-9.4%,18.3µM*,28.7%,?,-76.7*
Cc1cc([N+](=O)[O-])ccc1NCc1cccc2ccccc12,15.8µM*,·,·,·,?,-65.6*
O=C(N/N=C/c1c(O)ccc2ccccc12)c1ccc[n+](CCO)c1,?,-2.1%,0.0%,-58.9%,29.1µM*,103.0
Cc1ccc(COC(=O)Cc2coc3cc(O)ccc23)cc1,0.2%,7.08µM*,-6.2%,5.62µM*,?,0.8
CCOC(=O)c1ccc(NC(=O)CSc2nc(=O)n(CCN3CCOCC3)c3c2CCC3)cc1,-19.9%,·,4.7%,·,-15.6%,?
COc1cc(/C=N/n2c(C3CCCCC3)n[nH]c2=S)cc(Br)c1O,?,-22.0%,-18.8%,-42.3%,-13.8%,34.5
CN1CCc2c(OCc3ccc(F)cc3)cccc2C1=O,?,-4.3%,10.3%,0.6%,-20.9%,-21.3
C=C(NC(=O)C(=C)NC(=O)c1csc(C2=NC3c4csc(n4)C4NC(=O)c5csc(n5)C([C@@](C)(O)C(C)O)NC(=O)C5CSC(=N5)/C(=C\C)NC(=O)C(C(C)O)NC(=O)c5csc(n5)[C@]3(CC2)NC(=O)C(C)NC(=O)C(=C)NC(=O)C(C)NC(=O)C(C(C)CC)NC2C=Cc3c(C(C)O)cc(nc3C2O)C(=O)OC4C)n1)C(N)=O (stereo partly drawn),·,·,5.17µM*,·,·,·
O=C1CCCC(=O)C1C(=O)C1CCN(S(=O)(=O)c2ccccc2)CC1,-96.8%,7.9%,13.1%,2.9%,?,55.1
CCOC(=O)N(C)c1c(CC)nc2c(OCc3cccc(Cl)c3)cccn12,?,·,·,·,?,-7.0
COc1ccc(C(=O)Oc2c(OC)cc(C(=S)N3CCOCC3)cc2OC)cc1OC,-35.6%,0.7%,-24.9%,23.2%,-23.5%,17.2
CCOC(=O)c1ccccc1NS(=O)(=O)c1ccc(N2CCCCS2(=O)=O)cc1,16.4µM*,·,·,·,23.1µM*,·
O=C(O)c1cccc(Oc2ccc(C(=O)O)c([N+](=O)[O-])c2)c1,1.8%,·,·,·,-15.4%,-1.5
